Source: PubChem BioAssay (EPA / NIEHS)
The source made the active and inactive calls. Rule for the calls: active = hit-call score of the fitted dose curve at least 0.9, where 1 is the maximum; inactive = score below 0.9.

How the values were obtained:
[1] = ATG_E_Box_CIS: Attagene CIS-FACTORIAL HepG2 Assay for human Enhancer Box (E-box) (AID 2282936); conditions: HepG2 E-box cis-reporter transcription, actives raise or lower the signal
How it was run: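 First, HepG2 cells receive multiple cis-regulated reporter constructs by transient transfection. Next, chemicals are applied for 24 h. Finally, reporter mRNA is quantified via RT-PCR and capillary electrophoresis, with DMSO as baseline.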

[2] = ATG_M_61_CIS: Attagene CIS-FACTORIAL HepG2 Assay for M61 Transcription Factor (Internal Marker) (AID 2282937); conditions: HepG2 Attagene CIS-FACTORIAL M61 internal marker reporter; actives raise or lower the signal
How it was run: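 Background-control endpoint: HepG2 cells with cis-regulated reporter constructs, 24 h exposure, reporter mRNA detected via fluorescent primer extension and capillary electrophoresis; values from bidirectional fitting with DMSO baseline.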

[3] = ATG_EGR_CIS: Attagene CIS-FACTORIAL HepG2 Assay for human Early Growth Response 1 (EGR1) (AID 2282938); conditions: HepG2 Attagene CIS-FACTORIAL EGR reporter mRNA; actives raise or lower the signal
How it was run: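 Endpoint derived by bidirectional fitting versus DMSO vehicle. Method: cis-promoter reporter units transfected into HepG2, 24 h dosing, RNA isolation, RT-PCR with 6-FAM primer extension and HpaI digestion, then capillary electrophoresis fluorescence detection.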

[4] = ATG_M_19_CIS: Attagene CIS-FACTORIAL HepG2 Assay for M19 Transcription Factor (Internal Marker) (AID 2282939); conditions: HepG2 Attagene CIS-FACTORIAL M19 internal marker reporter; actives raise or lower the signal
How it was run: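 Signals come from fluorescence of labelled reporter-specific PCR fragments resolved by capillary electrophoresis, following 24 h treatment of HepG2 cells transfected with cis-promoter reporter units; activity was fitted in both directions relative to DMSO.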

[5] = ATG_ERE_CIS: Attagene CIS-FACTORIAL HepG2 Assay for Estrogen Response Element (ERE) (AID 2282940); conditions: HepG2 ERE cis-reporter, Attagene RNA transcript; actives raise or lower the signal
How it was run: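 Fluorescence of capillary-separated, FAM-labelled reporter cDNA fragments indicates reporter mRNA levels in HepG2 cells exposed to chemicals for 24 h. Transient transfection with cis-regulated units; data fitted in both directions against DMSO.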

[6] = ATG_Ets_CIS: Attagene CIS-FACTORIAL HepG2 Assay for human Erythroblast Transformation Specific (ETS) (AID 2282941); conditions: HepG2 ETS cis-reporter transcription, actives raise or lower the signal
How it was run: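 Steps: transfect HepG2 with multiple reporter units; treat compound 24 h; isolate RNA, DNase-treat, reverse-transcribe; PCR-amplify, label with 6-FAM, digest with HpaI; separate by capillary electrophoresis. Activity fitted both directions versus DMSO.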

[7] = ATG_FoxO_CIS: Attagene CIS-FACTORIAL HepG2 Assay for human Forkhead box O (FoxO) (AID 2282943); conditions: HepG2 Attagene cis-reporter, FoxO element, mRNA; actives raise or lower the signal
How it was run: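 Read-out: fluorescence of 6-FAM-labelled reporter cDNA fragments resolved by capillary electrophoresis. Transiently transfected HepG2 cells were dosed for 24 h; activity fitted in both directions relative to DMSO controls.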

[8] = ATG_GATA_CIS: Attagene CIS-FACTORIAL HepG2 Assay for human GATA Binding Protein (AID 2282944); conditions: HepG2 GATA cis-element reporter, Attagene multiplex mRNA; actives raise or lower the signal
How it was run: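 After transfecting HepG2 cells with multiple cis-regulated reporter units, chemicals are dosed for 24 h; isolated RNA undergoes RT-PCR and fluorescent labeling before capillary electrophoresis, with activity expressed against DMSO.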

[9] = ATG_GLI_CIS: Attagene CIS-FACTORIAL HepG2 Assay for human Zinc Finger Protein GLI1 (AID 2282945); conditions: HepG2, Attagene cis-factorial reporter mRNA, GLI element; actives raise or lower the signal
How it was run: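 Transiently transfected HepG2 cells report endogenous transcription factor activity via cis-element-driven reporter units. After 24 h compound exposure, reporter mRNA was measured by RT-PCR with capillary electrophoresis; bidirectional fitting against DMSO baseline.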

[10] = molecular target: Bile acid receptor (Homo sapiens) (UniProt Q96RI1); assay: ATG_IR1_CIS: Attagene CIS-FACTORIAL HepG2 Assay for human Nuclear Receptor Subfamily 1 Group H Member 4 (NR1H4), IR1 submotif (AID 2282946); conditions: IR1 reporter transcription, actives raise or lower the signal
Bile acid receptor (Homo sapiens), sequence (Q96RI1 whole entry, looked up): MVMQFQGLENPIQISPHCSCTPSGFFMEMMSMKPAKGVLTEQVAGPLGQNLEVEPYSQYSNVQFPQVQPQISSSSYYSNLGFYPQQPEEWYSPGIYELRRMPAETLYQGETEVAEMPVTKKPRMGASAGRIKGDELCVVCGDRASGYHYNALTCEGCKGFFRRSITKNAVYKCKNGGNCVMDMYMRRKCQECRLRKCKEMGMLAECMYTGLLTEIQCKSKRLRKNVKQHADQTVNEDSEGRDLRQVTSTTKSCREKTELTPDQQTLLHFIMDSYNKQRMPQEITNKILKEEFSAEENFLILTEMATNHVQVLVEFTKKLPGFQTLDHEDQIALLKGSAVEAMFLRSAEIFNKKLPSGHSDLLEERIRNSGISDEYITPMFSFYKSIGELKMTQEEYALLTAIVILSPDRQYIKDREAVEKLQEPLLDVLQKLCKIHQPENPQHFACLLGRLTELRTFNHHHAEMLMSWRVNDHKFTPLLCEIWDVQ
How it was run: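 HepG2 cells transiently transfected with multiple cis-promoter-driven reporter units to measure endogenous transcription factor activity; 24 h exposure. Reporter mRNA read by RT-PCR, FAM labelling, HpaI digestion and capillary electrophoresis. Bidirectional fit versus DMSO.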

[11] = ATG_ISRE_CIS: Attagene CIS-FACTORIAL HepG2 Assay for human Interferon Regulatory Factor 1 (IRF1) binding to an Interferon-Stimulated Response Element (ISRE) (AID 2282948); conditions: HepG2 ISRE cis-reporter (Attagene), mRNA transcription readout; actives raise or lower the signal
How it was run: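 Transfected HepG2 (multiple reporter transcription units, cis elements) dosed 24 h. RNA → oligo(dT) RT → PCR → 6-FAM primer extension → HpaI → CE. DMSO = negative control/baseline.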

[12] = ATG_M_32_CIS: Attagene CIS-FACTORIAL HepG2 Assay for M32 Transcription Factor (Internal Marker) (AID 2282949); conditions: HepG2 Attagene cis-factorial M32 reporter, mRNA; actives raise or lower the signal;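 note: background control marker of the multiplexed CIS panel rather than a real target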
How it was run: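 Internal background marker read-out: RT-PCR/capillary electrophoresis fluorescence of reporter transcripts from transiently transfected HepG2 cells after 24 h chemical exposure. Activity fitted bidirectionally relative to DMSO negative control.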

[13] = ATG_M_06_CIS: Attagene CIS-FACTORIAL HepG2 Assay for M06 Transcription Factor (Internal Marker) (AID 2282950); conditions: HepG2 Attagene CIS-FACTORIAL M06 internal marker reporter; actives raise or lower the signal
How it was run: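 HepG2 liver cells, 24 h exposure. Reporter transcripts from transfected cis-element constructs quantified by RT-PCR/capillary electrophoresis fluorescence. Bidirectional curve fit against DMSO.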

[14] = molecular target: Hypoxia-inducible factor 1-alpha (Homo sapiens) (UniProt Q16665); assay: ATG_HIF1a_CIS: Attagene CIS-FACTORIAL HepG2 Assay for human Hypoxia Inducible Factor 1 (HIF1A) (AID 2282951); conditions: HepG2 Attagene cis-factorial HIF1a reporter transcription; actives raise or lower the signal
Hypoxia-inducible factor 1-alpha (Homo sapiens), sequence (Q16665 whole entry, looked up): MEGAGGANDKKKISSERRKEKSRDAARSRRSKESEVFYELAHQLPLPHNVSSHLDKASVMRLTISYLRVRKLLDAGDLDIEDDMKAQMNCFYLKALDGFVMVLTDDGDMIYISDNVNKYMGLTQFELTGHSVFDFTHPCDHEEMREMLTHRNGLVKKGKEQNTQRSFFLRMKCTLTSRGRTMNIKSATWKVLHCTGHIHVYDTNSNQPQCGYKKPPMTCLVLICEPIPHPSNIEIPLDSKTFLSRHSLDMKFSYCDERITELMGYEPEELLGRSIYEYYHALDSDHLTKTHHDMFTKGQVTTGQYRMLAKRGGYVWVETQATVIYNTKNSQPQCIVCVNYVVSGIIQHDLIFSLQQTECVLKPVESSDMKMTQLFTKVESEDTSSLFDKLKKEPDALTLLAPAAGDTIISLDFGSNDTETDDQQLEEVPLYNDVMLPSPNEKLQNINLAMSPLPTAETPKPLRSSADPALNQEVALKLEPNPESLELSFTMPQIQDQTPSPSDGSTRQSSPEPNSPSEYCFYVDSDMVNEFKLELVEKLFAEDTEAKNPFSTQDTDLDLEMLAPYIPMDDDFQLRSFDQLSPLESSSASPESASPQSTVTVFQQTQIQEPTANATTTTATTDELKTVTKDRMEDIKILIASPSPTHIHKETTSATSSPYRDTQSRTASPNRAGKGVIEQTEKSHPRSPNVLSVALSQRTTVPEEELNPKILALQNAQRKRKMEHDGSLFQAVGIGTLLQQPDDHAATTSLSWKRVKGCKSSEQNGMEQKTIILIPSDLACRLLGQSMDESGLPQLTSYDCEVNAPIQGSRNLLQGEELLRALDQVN
How it was run: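 Dosed 24 h, transfected HepG2 cells yielded total RNA whose reporter transcripts were RT-PCR-amplified and sized by capillary electrophoresis using fluorescent labelling; DMSO defined baseline, with gain and loss of signal both fitted.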

[15] = molecular target: Hepatocyte nuclear factor 6 (Homo sapiens) (UniProt Q9UBC0); assay: ATG_HNF6_CIS: Attagene CIS-FACTORIAL HepG2 Assay for human Hepatocyte Nuclear Factor 6 (HNF6) (AID 2282952); conditions: HepG2 Attagene cis-factorial HNF6 reporter transcription; actives raise or lower the signal
Hepatocyte nuclear factor 6 (Homo sapiens), sequence (Q9UBC0 whole entry, looked up): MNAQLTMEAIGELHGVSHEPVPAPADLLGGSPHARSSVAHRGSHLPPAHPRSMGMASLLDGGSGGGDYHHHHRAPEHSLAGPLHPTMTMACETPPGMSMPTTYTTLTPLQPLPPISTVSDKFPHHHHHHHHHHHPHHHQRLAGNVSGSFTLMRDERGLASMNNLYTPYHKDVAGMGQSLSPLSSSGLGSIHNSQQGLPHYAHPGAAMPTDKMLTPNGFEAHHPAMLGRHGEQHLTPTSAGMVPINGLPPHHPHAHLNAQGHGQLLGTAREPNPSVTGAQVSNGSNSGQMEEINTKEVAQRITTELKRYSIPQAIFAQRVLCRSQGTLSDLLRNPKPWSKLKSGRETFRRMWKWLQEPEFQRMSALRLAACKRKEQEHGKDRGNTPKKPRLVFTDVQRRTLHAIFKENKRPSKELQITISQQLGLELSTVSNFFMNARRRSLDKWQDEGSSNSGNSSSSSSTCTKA
How it was run: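 Multiplexed mRNA reporter assay in transfected HepG2; 24 h dosing; RT-PCR plus capillary electrophoresis fluorescence; DMSO-referenced bidirectional curve fitting.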

[16] = molecular target: Heat shock factor protein 1 (Homo sapiens) (UniProt Q00613); assay: ATG_HSE_CIS: Attagene CIS-FACTORIAL HepG2 Assay for human Heat Shock Transcription Factor 1 (HSE) (AID 2282953); conditions: HepG2 HSE cis-reporter, Attagene RNA transcription; actives raise or lower the signal
Heat shock factor protein 1 (Homo sapiens), sequence (Q00613 whole entry, looked up, the tested form may be a part): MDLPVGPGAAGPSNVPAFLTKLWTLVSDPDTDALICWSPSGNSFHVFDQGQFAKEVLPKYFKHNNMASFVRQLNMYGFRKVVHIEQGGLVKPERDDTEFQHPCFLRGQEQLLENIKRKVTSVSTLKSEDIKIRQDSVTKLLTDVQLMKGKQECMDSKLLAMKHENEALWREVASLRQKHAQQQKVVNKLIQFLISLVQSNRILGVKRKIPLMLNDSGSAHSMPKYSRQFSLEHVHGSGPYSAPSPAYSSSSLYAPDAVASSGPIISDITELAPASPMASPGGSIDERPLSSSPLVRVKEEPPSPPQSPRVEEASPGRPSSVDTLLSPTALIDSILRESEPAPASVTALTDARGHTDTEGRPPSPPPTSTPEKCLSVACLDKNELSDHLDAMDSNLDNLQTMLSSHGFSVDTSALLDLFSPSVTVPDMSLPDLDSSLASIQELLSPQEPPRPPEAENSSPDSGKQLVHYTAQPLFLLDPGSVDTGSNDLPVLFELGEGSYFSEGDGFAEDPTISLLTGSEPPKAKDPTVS
How it was run: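 Endogenous transcription factor activity captured via cis-promoter reporter units transfected into HepG2; treatment lasted 24 h. Fluorescence intensity of reporter fragments analysed with bidirectional curve fitting, DMSO baseline.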

[17] = ATG_MRE_CIS: Attagene CIS-FACTORIAL HepG2 Assay for human Metal Responsive Element (MRE) (AID 2282954); conditions: HepG2 MRE cis-reporter transcription, Attagene multiplex; actives raise or lower the signal
How it was run: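 Fluorescent reporter fragments separated by capillary electrophoresis give mRNA induction for the MRE unit after 24 h treatment of transfected HepG2 cells. Endogenous transcription-factor activity is read; DMSO serves as negative control and baseline.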

[18] = molecular target: Hepatocyte nuclear factor 3-beta (Homo sapiens) (UniProt Q9Y261); assay: ATG_FoxA2_CIS: Attagene CIS-FACTORIAL HepG2 Assay for human Forkhead box A2 (FOXA2) (AID 2282942); conditions: HepG2 cis-reporter transcription factor activity, 24 h; actives raise or lower the signal
Hepatocyte nuclear factor 3-beta (Homo sapiens), sequence (Q9Y261 whole entry, looked up): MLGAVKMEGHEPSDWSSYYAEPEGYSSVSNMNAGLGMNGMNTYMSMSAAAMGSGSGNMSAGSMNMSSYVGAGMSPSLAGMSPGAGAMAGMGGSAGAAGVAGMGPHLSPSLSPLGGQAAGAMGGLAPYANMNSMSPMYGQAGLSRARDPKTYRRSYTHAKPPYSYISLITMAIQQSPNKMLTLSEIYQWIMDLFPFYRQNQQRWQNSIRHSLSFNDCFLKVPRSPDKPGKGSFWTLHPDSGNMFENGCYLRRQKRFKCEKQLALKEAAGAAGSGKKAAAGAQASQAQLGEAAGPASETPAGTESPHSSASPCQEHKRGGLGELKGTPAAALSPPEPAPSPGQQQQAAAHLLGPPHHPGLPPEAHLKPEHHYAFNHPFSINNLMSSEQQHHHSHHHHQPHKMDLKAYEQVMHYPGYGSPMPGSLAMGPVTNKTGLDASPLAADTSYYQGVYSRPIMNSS
How it was run: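 Measured: reporter mRNA induction or loss in HepG2 transiently carrying multiple cis-regulated reporter units, 24 h after dosing. Quantified by RT-PCR plus capillary electrophoresis, normalised to DMSO.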

[19] = ATG_PBREM_CIS: Attagene CIS-FACTORIAL HepG2 Assay for human Phenobarbital-responsive Enhancer Module (PBREM) (AID 2282955); conditions: HepG2 PBREM cis-reporter, Attagene multiplexed transcription; actives raise or lower the signal
How it was run: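 Transfected liver-derived HepG2 cells exposed 24 h; PBREM reporter transcript quantified via RT-PCR and capillary electrophoresis, with activity in either direction referenced to DMSO.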

[20] = ATG_GRE_CIS: Attagene CIS-FACTORIAL HepG2 Assay for human Glucocorticoid Response Elements (GRE) (AID 2282947); conditions: HepG2 GRE cis-reporter, Attagene multiplex mRNA; actives raise or lower the signal
How it was run: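 Endogenous transcription factor activity is read through cis-element reporter constructs transiently transfected into HepG2 cells. After 24 h treatment, labelled RT-PCR products are resolved by capillary electrophoresis; DMSO sets baseline for bidirectional curve fitting.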

C=C(C)C(=O)OCC(C)C
outcome [1]: inactive
outcome [2]: inactive
outcome [3]: inactive
outcome [4]: inactive
outcome [5]: inactive
outcome [6]: inactive
outcome [7]: inactive
outcome [8]: inactive
outcome [9]: inactive
outcome [10]: inactive
outcome [11]: inactive
outcome [12]: inactive
outcome [13]: inactive
outcome [14]: inactive
outcome [15]: inactive
outcome [16]: inactive
outcome [17]: inactive

CC1=CC[C@H](C(C)C)C=C1
outcome [1]: inactive
outcome [2]: inactive
outcome [3]: inactive
outcome [4]: inactive
outcome [5]: inactive
outcome [6]: inactive
outcome [18]: inactive
outcome [7]: inactive
outcome [8]: inactive
outcome [9]: inactive
outcome [11]: inactive
outcome [13]: inactive
outcome [14]: inactive
outcome [15]: inactive
outcome [16]: inactive
AC50 [17]: 66.3 µM (active)
outcome [19]: inactive

S=C(NC1CCCCC1)NC1CCCCC1
outcome [1]: inactive
outcome [2]: inactive
outcome [3]: inactive
outcome [4]: inactive
outcome [5]: inactive
outcome [18]: inactive
outcome [7]: inactive
outcome [8]: inactive
outcome [9]: inactive
outcome [20]: inactive
outcome [11]: inactive
outcome [12]: inactive
outcome [13]: inactive
outcome [14]: inactive
outcome [15]: inactive
outcome [16]: inactive
outcome [17]: inactive
outcome [19]: inactive

O=c1n(CCO)c(=O)n(CCO)c(=O)n1CCO
outcome [1]: inactive
outcome [2]: inactive
outcome [3]: inactive
outcome [4]: inactive
outcome [5]: inactive
outcome [18]: inactive
outcome [7]: inactive
outcome [8]: inactive
outcome [9]: inactive
outcome [10]: inactive
outcome [11]: inactive
outcome [12]: inactive
outcome [13]: inactive
outcome [14]: inactive
outcome [15]: inactive
outcome [16]: inactive
outcome [17]: inactive
outcome [19]: inactive

Cc1cc(=O)n(-c2ccccc2)n1C
outcome [1]: inactive
outcome [2]: inactive
outcome [3]: inactive
outcome [4]: inactive
outcome [5]: inactive
outcome [6]: inactive
outcome [7]: inactive
outcome [8]: inactive
outcome [9]: inactive
outcome [10]: inactive
outcome [11]: inactive
outcome [12]: inactive
outcome [13]: inactive
outcome [15]: inactive
outcome [17]: inactive
outcome [19]: inactive

C1=Cc2ccccc2C1
outcome [1]: inactive
outcome [2]: inactive
outcome [3]: inactive
outcome [4]: inactive
AC50 [5]: 44.3 µM (active)
outcome [6]: inactive
outcome [18]: inactive
outcome [7]: inactive
outcome [8]: inactive
outcome [9]: inactive
outcome [11]: inactive
outcome [12]: inactive
outcome [13]: inactive
outcome [14]: inactive
outcome [15]: inactive
outcome [16]: inactive
outcome [17]: inactive
outcome [19]: inactive

CCOC(=O)Cc1cccc2ccccc12
outcome [1]: inactive
outcome [2]: inactive
outcome [3]: inactive
outcome [4]: inactive
outcome [5]: inactive
outcome [6]: inactive
outcome [7]: inactive
outcome [8]: inactive
outcome [9]: inactive
outcome [20]: inactive
outcome [11]: inactive
outcome [12]: inactive
outcome [13]: inactive
outcome [14]: inactive
outcome [17]: inactive
outcome [19]: inactive

CCN(Cc1cccc(S(=O)(=O)O)c1)c1ccc(C(=C2C=CC(=[N+](CC)Cc3cccc(S(=O)(=O)[O-])c3)C=C2)c2ccccc2)cc1
outcome [1]: inactive
outcome [2]: inactive
outcome [3]: inactive
outcome [4]: inactive
outcome [5]: inactive
outcome [6]: inactive
outcome [7]: inactive
outcome [8]: inactive
outcome [9]: inactive
outcome [11]: inactive
outcome [12]: inactive
outcome [13]: inactive
outcome [14]: inactive
outcome [15]: inactive
AC50 [16]: 83 µM (active)
outcome [17]: inactive
outcome [19]: inactive
